Assay [1] deals with Estrogen receptor (Homo sapiens) (UniProt P03372). Kind of assay: qHTS assay for small molecule antagonists of estrogen receptor alpha signaling (AID 588513; active means well fitted curve in the direction sought with a large enough effect in the signal ratio, with a control signal flat, not every such curve was filed as active; the % refers to the signal ratio; further: on the % scale 0 is the no-effect control and ±100 the full control effect). The method in brief:
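Antagonist-mode qHTS in ER-alpha-UAS-bla HEK 293 cells: compound titration, 0.5nM estradiol for 18 h, CCF4 fluorescence, Hill-derived IC50.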

For assay [2] the target is unchanged. Nature of the assay: qHTS assay for small molecule agonists of estrogen receptor alpha signaling (AID 588514).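 Further: 0% = vehicle only and 100% = reference agonist; nearly all actives have a fitted effect of over 70% in size.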 An outline of the steps:
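Reporter-gene assay. […] controls beta-lactamase in HEK 293 GripTite cells; after 18 hrs with compound, CCF4 substrate is added for 2 hrs and fluorescence is read.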

For assay [3], the target named is Peroxisome proliferator-activated receptor delta (Homo sapiens) (UniProt Q03181). Kind of assay: qHTS assay for small molecule agonists of peroxisome proliferator-activated receptor delta signaling (AID 588534).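 Further: 0% = DMSO basal wells and 100% = positive control agonist at 10 µM.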 The method in brief:
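Reporter cells were plated and held 5 hrs at 37 C before compounds were added. After 18 hrs at 37 C, CCF4 dye was loaded for 2 hrs at RT and fluorescence measured.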

The target in assay [4] is Peroxisome proliferator-activated receptor gamma (Homo sapiens) (UniProt P37231). Nature of the assay: qHTS assay for small molecule agonists of peroxisome proliferator-activated receptor gamma signaling (AID 588536; active means well fitted curve in the direction sought with a large enough effect in the signal ratio, with a control signal flat, not every such curve was filed as active; the % refers to the signal ratio;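 further: 0% = DMSO basal wells and 100% = rosiglitazone at 2 µM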). An outline of the steps: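 GeneBLAzer PPAR-gamma-UAS-bla HEK293 cells in 1% charcoal/dextran-treated FBS medium were treated 16 h at 37 C with compounds. Beta-lactamase activity was read by CCF4 ratio (460/530 nm). Response was normalized to 2 uM rosiglitazone (100%) and DMSO, then Hill-fitted for EC50 and efficacy.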
(Quantitative high-throughput screening tests each substance at several concentrations.)

The target is the same in assay [5]. Kind of assay: qHTS assay for small molecule antagonists of peroxisome proliferator-activated receptor gamma signaling (AID 588537; active means well fitted inhibition curve with a large enough effect in the signal ratio, with a control signal flat, not every such curve was filed as active; the % refers to the signal ratio;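 further: reporter cells co-stimulated with 50 nM rosiglitazone agonist during compound treatment; % of control where 0% means no effect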). An outline of the steps:
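Step one: plate 3000 HEK293 UAS-bla cells per well in medium with 1% stripped serum and hold 6-6.5 h at 37 C. Step two: add compound and 50 nM agonist for 16 h. Step three: CCF4 loading, fluorescence read.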

In assay [6] the target is Vitamin D3 receptor (Homo sapiens) (UniProt P11473). Nature of the assay: qHTS assay for small molecule antagonists of vitamin D receptor signaling (AID 588541).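 Further: receptor activated by calcitriol during compound treatment; series mostly up to about 77 µM; on the % scale 0 is the no-effect control and ±100 the full control effect.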 An outline of the steps:
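VDR-UAS-bla HEK293T cells in 2% charcoal-stripped FBS were stimulated with 1-alpha,25-dihydroxyvitamin D3 (3 nM final) plus compound for 16 h at 37 C. The beta-lactamase CCF4 readout was normalized to 50 nM agonist and DMSO, and Hill fits gave IC50.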

A short description of assay [7]: qHTS assay for small molecule agonists of retinoid X receptor alpha signaling (AID 588544).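 On activation: 0% = DMSO basal wells and 100% = reference agonist.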 Particulars: HEK293T RXRa-UAS-bla, beta-lactamase reporter, 18 h; 530 nm emission.
In assay [8] the target is Retinoic acid receptor RXR-alpha (Homo sapiens) (UniProt P19793). The assay is described as above.
For assay [9], the target named is Thyroid hormone receptor beta (Homo sapiens) (UniProt P10828). Nature of the assay: qHTS assay for small molecule agonists of thyroid hormone receptor beta signaling (AID 588545). The method in brief:
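Agonist-mode beta-lactamase reporter assay, HEK 293 cells, 2% charcoal/dextran FBS; cells plated 4 hrs, compound 18 hrs at 37 C, CCF4 2 hrs RT. Normalized to 10 nM T3 (100%) and DMSO (0%); Hill fit gives EC50, efficacy.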

A short description of assay [10]: qHTS assay for small molecule antagonists of retinoid X receptor alpha signaling (AID 588546; active means well fitted inhibition curve with a large enough effect in the signal ratio, with a control signal flat, not every such curve was filed as active; the % refers to the signal ratio;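 further: cells stimulated with 9-cis-retinoic acid as agonist; on the % scale 0 is the no-effect control and ±100 the full control effect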). As to conditions: HEK293T RXRa-UAS-bla, beta-lactamase ratio, antagonist mode; measured here: W530 green channel, cytotoxicity proxy. The method in brief: (§1)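 Beta-lactamase reporter inhibition, read as CCF4 fluorescence ratio (ex 405, em 460/530 nm) after 2 h at RT. HEK293T UAS-bla cells, 2500/well, were stimulated with 9-cis-RA at 500 or 100 nM final alongside test compound for 18 h at 37 C.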

Assay [11] deals with Retinoic acid receptor RXR-alpha (Homo sapiens) (UniProt P19793). Described as above. As to conditions: HEK293T RXRa-UAS-bla, beta-lactamase ratio, antagonist mode. An outline of the steps:
as §1

A short description of assay [12]: qHTS assay for environmental chemicals that activate the Aryl hydrocarbon Receptor (AhR) signaling pathway (AID 651777; active means well fitted curve in the direction sought with a large enough effect; an effect the other way counts as inactive or inconclusive; further: nearly all actives have a fitted effect of over 15% in size; further: potency means the concentration at half of the fitted maximal effect; on activation: % of control where 0% means no effect). As to conditions: 1A2-DRE human hepatoma cells, luciferase, 24 h; activation: stronger effect = higher value. An outline of the steps: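 Human hepatoma 1A2-DRE cells, stably carrying a dioxin response element and CYP1A2 promoter driving luciferase, were exposed to compounds for 24 hr at 37 C and 5% CO2. Luciferase signal was then read after 30 min One-Glo at room temperature.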

For assay [13], the target named is Peroxisome proliferator-activated receptor alpha (Homo sapiens) (UniProt Q07869). Nature of the assay: qHTS assay for small molecule agonists of the peroxisome proliferator-activated receptor alpha (PPARalpha) signaling pathway (AID 651778; active means well fitted curve in the direction sought with a large enough effect; an effect the other way counts as inactive or inconclusive; further: % of control where 0% means no effect). Particulars: PathHunter PPARalpha complementation, chemiluminescence, 6 h; max response: stronger effect = higher value. An outline of the steps:
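Enzyme-fragment complementation assay in which ligand-bound PPARalpha translocates and forms an active enzyme that generates chemiluminescence. Cells were plated overnight, exposed to compound for 6 hr at 37 C, and then given detection reagent for 60 min at room temperature.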

A short description of assay [14]: qHTS assay for small molecule agonists of the antioxidant response element (ARE) signaling pathway measured by Nrf2-dependant transcriptional activity (AID 720636; active means well fitted curve in the direction sought with a large enough effect in the repeat runs; an effect the other way counts as inactive or inconclusive; further: % of control where 0% means no effect). An outline of the steps:
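ARE-luc HepG2 cells carrying an Nrf2-responsive luciferase reporter were plated in medium with 1% dialyzed FBS, left 6 hr at 37 C to attach, then exposed to compound for 16 hr. Luciferase luminescence was read after ONE-Glo addition.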

A short description of assay [15]: qHTS assay for small molecule agonists of the antioxidant response element (ARE) signaling pathway measured by Nrf2-dependant transcriptional activity - cell viability counter screen (AID 720653; active means well fitted curve in the direction sought with a large enough effect in the repeat runs; an effect the other way counts as inactive or inconclusive; further: on the % scale 0 is the no-effect control and ±100 the full control effect). Particulars: ARE-bla HepG2 viability, CellTiter-Glo ATP luminescence, 16 h; max response: stronger effect = lower value. An outline of the steps: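 ARE-bla HepG2 cells treated with compounds for 16 h at 37C; this counter screen measures viability as intracellular ATP by CellTiter-Glo luminescence after 30 min at room temperature.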

Assay [16] is described as follows: qHTS assay for cell viability of HEK293 cells (AID 743288; active means well fitted curve in the direction sought with a large enough effect; an effect the other way counts as inactive or inconclusive; further: on the % scale 0 is the no-effect control and ±100 the full control effect; nearly all actives have a fitted effect of over 50% in size). Particulars: ATP luminescence (CellTiter-Glo), 18 h; max response: stronger effect = lower value. The method in brief: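 Luminescent ATP quantitation served as the viability read-out. Cells (parental HEK293, 2,000/well) received compounds after at least 5 h at 37 C and were exposed for 18 h before a 30 min room-temperature reagent step.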

A short description of assay [17]: qHTS assay for cell viability of the p53RE-bla HCT-116 cell line (AID 743292; active means well fitted curve in the direction sought with a large enough effect; an effect the other way counts as inactive or inconclusive; further: on the % scale 0 is the no-effect control and ±100 the full control effect; nearly all actives have a fitted effect of over 55% in size). The method in brief:
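CellSensor p53RE-bla HCT-116 cells, 4,000/well, preincubated 5 h at 37 C, then exposed to compounds in DMSO for 16 h at 37 C. Viability read as CellTiter-Glo luminescence (intracellular ATP) after 30 min at room temperature.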

For assay [18], the target named is Thyroid hormone receptor beta (Homo sapiens) (UniProt P10828). Kind of assay: qHTS assay for small molecule antagonists of thyroid hormone receptor beta signaling (AID 588547; active means well fitted inhibition curve with a large enough effect in the signal ratio, with a control signal flat, not every such curve was filed as active; the % refers to the signal ratio). As to conditions: TR-UAS-bla HEK293, beta-lactamase ratio, antagonist mode, 18 h. An outline of the steps:
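TR-UAS-bla GripTite HEK293 cells in 2% charcoal/dextran FBS medium; compounds 0.59 nM to 92 uM with T3 at 0.4nM final, 18 h at 37 C. Beta-lactamase read by CCF4 fluorescence (460/530 nm); Hill fits gave IC50 and efficacy.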

The nature of assay [19]: qHTS assay for small molecule activators of the p53 signaling pathway (AID 651743; active means well fitted activation curve with a large enough effect in the signal ratio, not every such curve was filed as active; the % refers to the signal ratio; further: series mostly up to about 92 µM; % of control where 0% means no effect). Particulars: HCT-116 p53RE-bla, beta-lactamase FRET ratio, 16 h; activation: stronger effect = higher value. The method in brief: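 HCT-116 p53RE-bla, 4,000 cells/well; 5 h settle; cpd/DMSO 16 h, 37 C; LiveBLAzer B/G 2 h RT; fluorescence intensity.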
Assay [20] has as its target Nuclear receptor subfamily 1 group I member 2 (Rattus norvegicus) (UniProt Q9R1A7). Nature of the assay: qHTS assay for small molecule activators of the rat pregnane X receptor (rPXR) signaling pathway (AID 651751; call rule not given here; further: 0% is about no effect). Particulars: rPXR reporter cells, luciferase (One-Glo), 24 h.

SMILES strings stand for the structures. Records with an inconclusive call do not appear. The source made the active and inactive calls. Unless noted, the call rests on the fitted dose curve.

Chain of Nuclear receptor subfamily 1 group I member 2 (Rattus norvegicus) (Q9R1A7 whole entry, looked up): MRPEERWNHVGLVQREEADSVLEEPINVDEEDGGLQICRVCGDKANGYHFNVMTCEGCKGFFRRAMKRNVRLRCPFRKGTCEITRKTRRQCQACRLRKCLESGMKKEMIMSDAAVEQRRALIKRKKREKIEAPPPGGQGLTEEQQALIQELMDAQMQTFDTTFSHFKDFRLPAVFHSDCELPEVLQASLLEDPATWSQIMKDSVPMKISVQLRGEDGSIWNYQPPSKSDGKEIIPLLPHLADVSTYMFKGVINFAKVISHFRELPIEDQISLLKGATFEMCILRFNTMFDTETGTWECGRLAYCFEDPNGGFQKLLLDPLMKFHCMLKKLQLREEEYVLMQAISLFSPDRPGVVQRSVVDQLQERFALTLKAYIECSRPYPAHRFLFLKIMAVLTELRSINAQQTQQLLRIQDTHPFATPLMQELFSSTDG
Chain of Thyroid hormone receptor beta (Homo sapiens) (P10828 whole entry, looked up): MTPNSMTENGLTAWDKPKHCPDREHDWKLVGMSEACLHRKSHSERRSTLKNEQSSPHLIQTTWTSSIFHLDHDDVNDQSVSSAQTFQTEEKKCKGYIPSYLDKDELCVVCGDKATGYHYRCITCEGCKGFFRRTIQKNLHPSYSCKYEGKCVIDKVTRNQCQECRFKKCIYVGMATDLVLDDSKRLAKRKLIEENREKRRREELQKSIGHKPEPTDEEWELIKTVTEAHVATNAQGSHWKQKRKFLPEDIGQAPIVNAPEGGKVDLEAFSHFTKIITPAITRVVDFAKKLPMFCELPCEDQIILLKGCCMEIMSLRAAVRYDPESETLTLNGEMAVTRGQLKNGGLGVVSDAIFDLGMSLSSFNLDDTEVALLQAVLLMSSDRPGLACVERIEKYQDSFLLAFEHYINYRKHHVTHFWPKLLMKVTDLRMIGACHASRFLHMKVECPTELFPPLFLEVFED
Chain of Retinoic acid receptor RXR-alpha (Homo sapiens) (P19793 whole entry, looked up): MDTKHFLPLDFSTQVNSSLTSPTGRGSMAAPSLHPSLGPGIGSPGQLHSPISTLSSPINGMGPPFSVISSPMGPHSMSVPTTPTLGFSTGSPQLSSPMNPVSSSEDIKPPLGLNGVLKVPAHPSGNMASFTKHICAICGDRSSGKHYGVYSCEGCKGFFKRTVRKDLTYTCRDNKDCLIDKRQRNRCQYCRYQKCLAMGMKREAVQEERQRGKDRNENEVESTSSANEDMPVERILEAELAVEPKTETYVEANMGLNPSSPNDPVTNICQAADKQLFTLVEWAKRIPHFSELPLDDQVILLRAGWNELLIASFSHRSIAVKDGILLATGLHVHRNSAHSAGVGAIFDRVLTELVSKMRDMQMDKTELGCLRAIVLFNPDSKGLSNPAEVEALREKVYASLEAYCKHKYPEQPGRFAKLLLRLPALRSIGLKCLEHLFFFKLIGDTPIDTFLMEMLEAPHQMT
Chain of Peroxisome proliferator-activated receptor gamma (Homo sapiens) (P37231 whole entry, looked up): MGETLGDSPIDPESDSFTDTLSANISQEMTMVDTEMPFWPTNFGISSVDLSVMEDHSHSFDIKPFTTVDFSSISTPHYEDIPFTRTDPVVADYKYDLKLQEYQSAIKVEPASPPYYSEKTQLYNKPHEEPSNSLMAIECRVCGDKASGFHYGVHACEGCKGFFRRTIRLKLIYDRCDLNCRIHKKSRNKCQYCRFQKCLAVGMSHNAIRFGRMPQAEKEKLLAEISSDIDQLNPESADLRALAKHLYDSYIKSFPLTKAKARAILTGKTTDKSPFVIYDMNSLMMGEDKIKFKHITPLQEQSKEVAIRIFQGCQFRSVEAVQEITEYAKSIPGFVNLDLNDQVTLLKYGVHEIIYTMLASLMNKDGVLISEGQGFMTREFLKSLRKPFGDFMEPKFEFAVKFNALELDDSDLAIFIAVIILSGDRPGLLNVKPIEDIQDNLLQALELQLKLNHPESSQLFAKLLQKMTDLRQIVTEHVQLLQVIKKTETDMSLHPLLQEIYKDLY
Chain of Peroxisome proliferator-activated receptor alpha (Homo sapiens) (Q07869 whole entry, looked up, the tested form may be a part): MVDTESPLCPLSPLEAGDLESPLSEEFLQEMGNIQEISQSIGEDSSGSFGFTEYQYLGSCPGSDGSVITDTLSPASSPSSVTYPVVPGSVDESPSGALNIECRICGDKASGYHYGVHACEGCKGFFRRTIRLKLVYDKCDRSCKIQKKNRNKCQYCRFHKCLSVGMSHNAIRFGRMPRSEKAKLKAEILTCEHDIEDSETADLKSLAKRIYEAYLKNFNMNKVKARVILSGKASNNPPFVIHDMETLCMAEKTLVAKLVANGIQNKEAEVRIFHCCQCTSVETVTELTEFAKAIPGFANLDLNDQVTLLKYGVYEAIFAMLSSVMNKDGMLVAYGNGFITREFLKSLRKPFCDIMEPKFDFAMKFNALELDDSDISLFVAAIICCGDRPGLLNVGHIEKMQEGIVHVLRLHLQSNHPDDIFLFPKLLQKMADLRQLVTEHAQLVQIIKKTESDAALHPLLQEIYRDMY
Chain of Peroxisome proliferator-activated receptor delta (Homo sapiens) (Q03181 whole entry, looked up): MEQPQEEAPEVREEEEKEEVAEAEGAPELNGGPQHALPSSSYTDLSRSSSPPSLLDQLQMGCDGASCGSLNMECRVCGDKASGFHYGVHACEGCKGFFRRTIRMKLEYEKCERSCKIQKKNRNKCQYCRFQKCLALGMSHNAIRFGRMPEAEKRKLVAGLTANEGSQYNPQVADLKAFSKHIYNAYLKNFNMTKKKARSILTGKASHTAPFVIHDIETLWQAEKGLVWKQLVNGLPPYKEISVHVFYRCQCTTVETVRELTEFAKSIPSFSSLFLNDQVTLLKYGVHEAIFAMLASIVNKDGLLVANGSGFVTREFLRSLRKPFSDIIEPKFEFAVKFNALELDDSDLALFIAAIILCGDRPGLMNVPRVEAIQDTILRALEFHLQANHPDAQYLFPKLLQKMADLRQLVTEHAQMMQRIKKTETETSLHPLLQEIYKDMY
Chain of Estrogen receptor (Homo sapiens) (P03372 whole entry, looked up): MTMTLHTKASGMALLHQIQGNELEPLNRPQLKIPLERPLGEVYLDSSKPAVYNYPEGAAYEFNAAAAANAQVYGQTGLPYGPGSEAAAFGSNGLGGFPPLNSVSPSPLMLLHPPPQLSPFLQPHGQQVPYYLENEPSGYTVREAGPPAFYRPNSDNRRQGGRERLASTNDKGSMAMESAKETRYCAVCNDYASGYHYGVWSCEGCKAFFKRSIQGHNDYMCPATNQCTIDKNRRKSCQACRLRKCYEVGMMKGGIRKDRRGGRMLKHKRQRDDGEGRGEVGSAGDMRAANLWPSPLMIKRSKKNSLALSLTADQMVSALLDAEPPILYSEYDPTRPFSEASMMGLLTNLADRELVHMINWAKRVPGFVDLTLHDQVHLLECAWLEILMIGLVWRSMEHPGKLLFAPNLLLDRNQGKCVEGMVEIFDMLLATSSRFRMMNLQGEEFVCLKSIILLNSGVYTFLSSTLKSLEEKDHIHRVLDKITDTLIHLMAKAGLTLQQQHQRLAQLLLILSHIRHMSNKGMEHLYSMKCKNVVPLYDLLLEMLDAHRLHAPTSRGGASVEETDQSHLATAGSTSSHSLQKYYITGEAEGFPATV
Chain of Vitamin D3 receptor (Homo sapiens) (P11473 whole entry, looked up): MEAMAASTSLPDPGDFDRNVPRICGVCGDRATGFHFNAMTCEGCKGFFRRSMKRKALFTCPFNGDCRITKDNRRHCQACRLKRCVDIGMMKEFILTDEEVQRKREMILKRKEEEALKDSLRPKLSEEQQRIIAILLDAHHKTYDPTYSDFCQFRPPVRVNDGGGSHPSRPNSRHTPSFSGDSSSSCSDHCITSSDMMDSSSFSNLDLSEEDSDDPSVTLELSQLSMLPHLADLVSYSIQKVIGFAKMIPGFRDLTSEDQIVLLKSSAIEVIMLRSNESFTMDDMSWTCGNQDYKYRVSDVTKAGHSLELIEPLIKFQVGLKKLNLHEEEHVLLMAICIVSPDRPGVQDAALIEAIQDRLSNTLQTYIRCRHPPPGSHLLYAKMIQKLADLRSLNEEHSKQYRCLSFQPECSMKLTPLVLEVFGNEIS

On to `CC(C)(C)N(NC(=O)c1ccc(Cl)cc1)C(=O)c1ccccc1`, for which the Potency entry in assay [1], in assay [2], in assay [4], in assay [5], in [6] and in [8] was “inactive” each time. For the same compound, the Potency entry in [9], in assay [14] and in [17] was “inactive” in each case. Also, the outcome in assay [3] was inactive. Also, the max response was -8.46% in assay [7]; -5.95% in assay [10]; 4.87% (inactive) in assay [11]; -3.24% (inactive) in [13]; -5.92% (inactive) in assay [15]; -8.37% (inactive) in [16]. The activation in assay [12] is 1.26% (inactive).

As for `CCOP(=S)(OCC)Oc1cnc2ccccc2n1`, the Potency entry in [1], in [2], in [4], in assay [5], in [9] and in assay [17] was “inactive” throughout. Besides, the compound was called inactive in [3]. Also, the max response in assay [10] is 6.33%; in assay [11], -25.5% (inactive); in assay [13] it was -1.06% (inactive); in assay [15], 3.82% (inactive); in assay [16], -3.73% (inactive); in assay [20], 7.55% (inactive). In addition, the activity change % (negative = inhibition) in assay [18] was -0.975% (inactive). In addition, in [19], the activation is 6.75% (inactive). Further, in [12], the Potency was 35.5 µM (active).

For the compound `CCOP(=O)(OCC)SCSCC`, the Potency result in [1], in assay [2], in assay [4], in assay [5], in [6] and in assay [8] was “inactive” throughout. The Potency entry in assay [9], in assay [14] and in [17] was “inactive” in each case. Also, the max response in assay [7] was -4.7%; in [10] it was -15.2%; in assay [11], -5.71% (inactive); in assay [13], -4.89% (inactive); in assay [15], 2.19% (inactive); in assay [16], -3.03% (inactive). In addition, the max response in assay [20] was -5.9% (inactive). The activity change % (negative = inhibition) in assay [18] is 4.37% (inactive). The activation in assay [19] is 4.72% (inactive).

Take `COc1nc(C)nc(NC(=O)NS(=O)(=O)c2ccccc2CCC(F)(F)F)n1`: the Potency result in assay [1], in assay [2], in assay [4], in assay [5], in [6] and in [8] was “inactive” throughout. The Potency entry in [9] and in assay [17] was “inactive” in each case. The max response was -27.4% in assay [7]; -4.25% in assay [10]; -8.68% (inactive) in [11]; -1.05% (inactive) in assay [13]; 3.55% (inactive) in assay [15]; 0.421% (inactive) in [16]. In addition, in assay [20], the max response is 1.14% (inactive). In addition, the activity change % (negative = inhibition) in assay [18] was 9.28% (inactive). For the same compound, the figures for the activation in assay [19] and in [12] were 1.94% (inactive) and 0.656% (inactive), respectively.

In the case of `CCOP(=O)(O)C(N)=O`, the Potency entry in assay [1], in [2], in assay [4], in assay [5], in [6] and in assay [8] was “inactive” in each case. In addition, the Potency result in assay [9] and in assay [17] was “inactive” throughout. Moreover, in assay [3], the compound was called inactive. For the same compound, the max response in [7] is -12.7%; in [10] it was -9.11%; in assay [11], -9.79% (inactive); in assay [13], -1.31% (inactive); in assay [15], -6.84% (inactive); in [16], -8.79% (inactive). Moreover, the max response in [20] was -2.01% (inactive). In addition, the activity change % (negative = inhibition) in assay [18] was -0.728% (inactive). The activation in [12] is -2.02% (inactive).

The record behind these values is PubChem BioAssay (NCATS).
